Assay results taken from PubChem BioAssay AID1508600 (Functional Genomics Laboratory (NCATS/FGL), 2020).
Screen size: about 53,000 sequences; about 3,700 (7%) were called active. The sample as a whole holds a higher share of actives than the screen did. Unmarked numbers belong to inactive results.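 Rule for the calls: active = gene knockdowns whose robust z-score for IL-1 alpha signal is at least 2 or at most -2, so actives lie on both sides; inactive = the rest.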

Assay: Components of the Cytosolic LPS Sensing Pathway: Gene Identification via Genome-wide siRNA Screen;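 note: robust z of the log signal after scaling to non-targeting control siRNA wells of the plate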
Conditions: RAW264.7 macrophages, IL-1a HTRF, actives lie on both sides, screened at 100 nM (by protocol), cells primed 5 h with Pam3CSK4 first
Outline: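 Cells (RAW264.7, 1×10^4 per well) were transfected with siRNA at 100 nM and cultured 48h at 37 degrees C. Pam3CSK4 was added for 5 hours; LipidA transfection followed for 24 hour. IL-1a was then measured by HTRF.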

| Sequence | z-score |
| --- | --- |
| GGCCCAACAAUACCUGCUGTT against Rgs17 | -1.5 |
| GGACCUGGACCUUUUAGAGTT against Vegfb | 1.34 |
| GGCAAAAUCUAUUGUCUUCTT against Ran | -2.2 (active) |
| GCAUUGACAAGAUAUCUAATT against Abhd17c | 1.74 |
| GGUAACGGGACCAACACUUTT against Otop3 | 1.26 |
| GGCUCACACUCCUGUUAAUTT against Fam20c | -1.02 |
| GGGAGUGAAUGUUUCACAUTT against Tmem116 | -1.56 |
| GGUGUGCCUAUGUUAUAGUTT against Slc13a5 | -0.982 |
| GGCUUUUCAGACCAAGCUUTT against 3830406C13Rik | 0.322 |
| GGUUUUUCUAACUUUGGUCTT against Cdcp2 | -0.0176 |
| GCAAAUUGGUCAUCGACUGTT against Alg1 | 0.0456 |
| CCAUGUCAAACACCUUAGUTT against Crebzf | 1.26 |
| GGCCCUAUUAGAGAUAAAATT against Robo3 | -1.2 |
| GGAGCUUGACAUUAAGGACTT against Erc2 | 0.809 |
| GGUGAUGAAGAGGUUCCCUTT against Fzd4 | -0.868 |
| GCCCUAGGAGGAACUGAGUTT against Olfr458 | -2.54 (active) |
| GGUCCAGAAGCAGAUGCUUTT against Zdhhc15 | -0.174 |
| GGUGAGACAGAUAAAGUUCTT against Olfr1124 | 1.15 |
| GGCACUUAAGUAUUCUUCATT against Wac | -0.412 |
| GGAGGAACAUAUCAAGGAATT against Tmem143 | 2.27 (active) |
| GGAUGCAGAAGAUUUUGUGTT against Ptprcap | -0.704 |
| GGACAAACAGGGAGAAAGATT against Mogat2 | -0.091 |

| Sequence | z-score |
| --- | --- |
| GGUUAUUAAGUAGCUUUUCTT against Dtx1 | 1.64 |
| GGUAACUUUGAACUGAUCCTT against 1700030J22Rik | -1.17 |
| GGAUUCGCCUUUUCUACCGTT against Hoxb2 | 0.929 |
| GGAACAGAUGGGUGUGAAATT against Wnt2b | -0.0195 |
| GCUACACCCUCUGUGAGUUTT against Csrnp2 | -2.07 (active) |
| GGUGCUUUUUUUGGAUCAATT against Olfr507 | -1.05 |
| GGAACUGCUCAUAAAAACATT against Evi2b | 0.0355 |
| GGAGAUUGGCAUAGAGAAGTT against Myo5b | 0.437 |
| GGUUAAAGUCCUUCAGUAUTT against Tubb3 | 2.83 (active) |
| GCAGUCGAAGCACUAAAAATT against Dnaaf2 | 0.412 |
| GGCCUCUUUUGGUAUUCCATT against Zfp42 | 0.946 |
| GGCAGAAAAUUGUUCUUAUTT against Cpt1a | -1.49 |
| GGAAGAGGUUCAGAACAGATT against Spaca1 | 1.19 |
| GGCAUUAGCUACCUGGACATT against 1700013G24Rik | 3.44 (active) |
| GGGCGAUAUUAUGAGCAACTT against Atp1b2 | 3.78 (active) |
| GCUAAGCGAAGAGUUUAACTT against Dlgap3 | 0.691 |
| GGCCUUGAUGGUGAAGAUGTT against Vstm4 | -1.79 |
| GGCAUUUACUUACUGUUCATT against Slc39a10 | -0.331 |
| GGUGCGAAGGAAAUUGCACTT against Mrps26 | 1 |
| GGAGAAAGCCAAAUUUAACTT against Slc17a6 | 0.103 |
| GGAUGUACUUUGUUAAGGCTT against Tert | 2.78 (active) |
| GGAGAACAUGGAGACUAUUTT against Ramp1 | -0.756 |

| Sequence | z-score |
| --- | --- |
| GGUUUUUCGAGUUUUUUCUTT against Msx1 | 1.06 |
| GGCUCUGUGCAGACAUUUCTT against Pop5 | -1.51 |
| GGAUUCUGAACACUUUUUCTT against Pot1a | -2.02 (active) |
| GGCACUCCUCUUUGUUUUCTT against Olfr414 | -1.82 |
| GGAGAAGGGCUUUUCUGUUTT against Gbp5 | -0.729 |
| GGAACAACUUUCAUCUCACTT against Anxa10 | 1.34 |
| GCCAUCUCUAUGUUGUUGATT against Smtnl2 | -0.108 |
| GGCUUGACUGAAUAAUAAUTT against Gpr157 | -0.424 |
| CCUGAUUGUCUUCAAUGGGTT against Cant1 | -0.84 |
| CCUACCCGAUUAUUCUUACTT against C2cd2l | 0.125 |
| GGUAAAUGGUUUAACUACGTT against Tmem117 | -0.68 |
| GGAGAAAGCCUUCCUUAGUTT against Trpc5 | -0.115 |
| GCUUCGGCCUCAGUAUUCATT against Pigb | 0.0355 |
| GACAUAUUUGGGUUUCUAATT against Vmn1r15 | -0.645 |
| GGUCAGUGGAGCUCUCUAUTT against Fam234a | 1.43 |
| GCGUAGGUCAUCCUUGUAATT against Samd4 | -2.22 (active) |
| CCACUCAUUGUUCAUGGAATT against Olfr1490 | 0.798 |
| GGAAGAGGUGAAUGAUAAATT against Bmi1 | 1.51 |
| CGACAAAAGCCACCUUUCGTT against Tm4sf4 | -2.62 (active) |
| GCAUCACUUACAGAUAGACTT against Olfr305 | -1.21 |
| GGUAAACAUGAUGUCCCUCTT against A630038E17Rik | 0.0317 |
| GGAAUCCUGGAUUGAGGAATT against Rhod | 0.394 |

| Sequence | z-score |
| --- | --- |
| GGACAUUGAGAACAUUAUCTT against Caln1 | -1.14 |
| GGCACAUAUGAGGACUACCTT against Myl6b | 0.786 |
| GAAGACUUCAAUCAACCAGTT against Trim6 | -0.396 |
| GGAAUUUCAUGGCAAGGGUTT against Fmc1 | 0.652 |
| GGAAUCAGCAAACUCAACCTT against Rnase11 | -0.748 |
| GGCUUAUGACGAAUUAGUCTT against Ubn2 | 0.274 |
| GGAAUAAUAGAGGAAUGAGTT against Bclaf1 | -1.61 |
| GCUGCAUUCGGUUACCACUTT against Olfml2b | 0.677 |
| GCAGAGACUACUUAGCAAGTT against Adprm | 2.29 (active) |
| CGGAUAUUUACGAACUUACTT against Pitpnb | 1.24 |
| GGAUGAGUUUUUAAAGUCATT against Otop2 | -0.883 |
| GGUGAAACUAAAAAUGGUCTT against Egfl6 | -1.07 |
| GGAGAAAUAUGUAUGUACATT against Ece2 | 2.01 (active) |
| GCCUGGUUAUUAAUUUAUCTT against Dzank1 | -0.724 |
| GGACCCAGCAGUCAAGAUATT against 9930038B18Rik | 0.0416 |
| GGGUUGAUUAAAGUUUAACTT against Gsx2 | 1.4 |
| GGCGAGAGAGAUGAGUAAATT against Smim3 | -1.63 |
| GGUAGCAGACAGCUACCCUTT against Tnfsf15 | 0.405 |
| GCUCGAUUCAGAAAUCUACTT against Sgce | -0.735 |
| GGAUCAACAGUCAAUUGUGTT against Tax1bp1 | -2.16 (active) |
| GCAUCGUCUAUAUUUUUGGTT against Timm50 | -1.56 |
| GGUUUUAUUUGGGAUUAGCTT against Arfgap2 | 0.327 |

| Sequence | z-score |
| --- | --- |
| GCUUUCCACCACGUACUGATT against Plekha6 | -0.0754 |
| GGUGUCUGAUGAUGAAUAUTT against Cnnm3 | 0.322 |
| GGCCUUCACCAAAAGCAUCTT against Ncf2 | -0.661 |
| CGAGGAGUGGUAUUUUUACTT against Slc34a1 | 0.0248 |
| GGAACAAGAAGACUGUGAATT against Pcnt | -0.519 |
| CCUCCACUAUACGGUAAGUTT against Pla2g2c | -3.37 (active) |
| GCUACGGAUGCUUUUCAAATT against Ube2i | -0.351 |
| CCUCCUUUUUUCUCUGUCUTT against Ugt1a9 | -2.79 (active) |
| GGAGAAUGCCCUGAUAUAGTT against Hyal5 | 1.56 |
| CCUCAUUUCAACCAUUCACTT against Lyzl6 | -2.36 (active) |
| CCAGCUAUACGAAGACUUCTT against Hdhd3 | 0.0525 |
| CCUGUAAUGAGUAUGACAUTT against Commd10 | 0.397 |
| GGAGAUUCAUCGCUACCUUTT against Ccna1 | 2.46 (active) |
| GGAAGAUGAAAGUUCCAUATT against Ankar | 1.17 |
| GCUCGCUAAAGUGAUUAAATT against Gm5533 | 0.867 |
| GGAAUUAAGUCAUCAGGAATT against Slc6a5 | -0.763 |
| GGCCUUUCACAACAUAAAATT against Chil6 | -0.808 |
| CCAUAUCUAUGAUAUGGUUTT against Piezo2 | -2.18 (active) |
| GGUUUAGCUGCUGACUUAATT against Strn3 | 1.03 |
| GGUGCUGACUCCGACUAAATT against Nhsl1 | 1.2 |
